PubChem BioAssay (NCATS)
Inconclusive results are not listed. A call without a number means that no potency is given here. Activity calls are given as the source filed them. Unless noted, calls follow the shape of the dose curve; as a rule, active = well fitted curve in the direction sought with a large enough effect; inconclusive = small, poorly fitted or top-dose-only effect, or another doubt; inactive = no such curve, though single readings can be large; an effect the other way counts as inactive or inconclusive.

How the values were obtained:
[1] = Nrf2 qHTS screen for inhibitors: Validation (AID 493153; active = well fitted inhibition curve with a large enough effect in the main read-out, with a control signal flat, not every such curve was filed as active; also: potency is read from the fitted curve at half-maximal effect); settings: Potency: luciferase luminescence; viability change: measured here: cytotoxicity max response
Summary of the method: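 A549 cells carrying an ARE-driven firefly luciferase reporter, in 5% FBS OPTI-MEM, were treated with compounds in concentration-response for 18-24 h at 37°C. Viability was read by CellTiter-Fluor fluorescence, then Nrf2 activity by luciferase luminescence.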

[2] = qHTS for Inhibitors of Cell Surface uPA Generation: Validation Assay (AID 493164);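 also: RAW 264.7 macrophage cells exposed to compound for 18 h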
Summary of the method: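 RAW 264.7, 4000 cells/well, o/n plating; cpd 7-pt 1:5 dilution 2.45 nM–38.3 uM final; 18 h, 37 C/5% CO2; ATP-Lite, 5 s luminescence exposure.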

[3] = biological target: Phosphoglycerate kinase, glycosomal (Trypanosoma brucei brucei) (UniProt P07378); assay: qHTS Validation Assay to Find Inhibitors of Phosphoglycerate Kinase (AID 504547)
Summary of the method: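 Inhibition of the enzyme is judged by a Kinase-Glo Plus luminescent signal following a one-hour incubation at room temperature. Because 1,3-BPG is unstable, it is made in situ by GAPDH at 100nM final; no-PGK wells define the baseline.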

[4] = biological target: Ubiquitin carboxyl-terminal hydrolase 1 (Homo sapiens) (UniProt O94782); assay: Inhibitors of USP1/UAF1: Pilot qHTS (AID 504865);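 also: rhodamine fluorescence freed from ubiquitin-rhodamine substrate followed over time; top concentration of the series differs between compounds; nearly all actives have a fitted effect of over 35% in size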
Summary of the method: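 Enzyme-free wells gave the negative control, while test wells held 1nM USP1/UAF1 preincubated with compound for 15 min at room temperature. Ub-Rho at 150nM final started the reaction, and fluorescence at 480/540 nm was recorded kinetically.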

[5] = qHTS for Inhibitors of ATXN expression: Validation of Cytotoxic Assay (AID 588349)
Summary of the method: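 HEK293 cells were dosed with titrated compounds for 72 hr at 37 degrees C. Viability was read by CellTiter Glo luminescence, with intracellular ATP as the marker of cell survival.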

[6] = qHTS for Inhibitors of ATXN expression: Validation (AID 588378); also: series mostly up to about 57 µM; nearly all actives have a fitted effect of over 75% in size
Summary of the method: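 After a 2 h attachment and 24 h compound incubation, HEK293-ATXN2-FFLuc wells are read for fluorescence at 405 nm excitation/525 nm emission as a viability measure, then for Bright-Glo luminescence reflecting ATXN2 expression.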

[7] = biological target: Peptidyl-prolyl cis-trans isomerase NIMA-interacting 1 (Homo sapiens) (UniProt Q13526); assay: qHTS Validation Assay to Find Inhibitors of Pin1 (AID 504536; active = well fitted inhibition curve with a large enough effect in the polarisation, with a control signal flat, not every such curve was filed as active; the % refers to the polarisation)
Summary of the method: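 Fluorescence polarization competition: compounds (titration) displace HiFluor-488-labeled Pin1-1b peptide from Pin1 (0.3 uM final) in pH 7.5 HEPES buffer with DTT, 10 min at room temperature; %Activity normalized to no-enzyme wells, curves fitted.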

[8] = biological target: phosphoglycerate mutase (Leishmania major) (UniProt Q4Q090); assay: qHTS Validation Assay to Find Inhibitors of Phosphoglycerate Mutase (AID 504548); settings: Potency: inhibition qHTS;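 also: end-point luminescence from Kinase-GloPlus after the PGAM reaction; series mostly up to about 58 µM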
Summary of the method: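 Inhibition of L. major PGAM was assessed by Kinase-GloPlus luminescence following a 45-minute room-temperature reaction with enzyme at 1.25nM final.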

[9] = biological target: Galactokinase (Homo sapiens) (UniProt P51570); assay: qHTS Validation Assay for Inhibitors of Human Galactokinase (GALK) (AID 493189)
Summary of the method: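 Enzyme activity is inferred from ATP consumption: human GALK phosphorylates galactose (100 uM) using 35 uM ATP for 1 h at room temperature, and luciferase-based Kinase-Glo Plus reports unconsumed ATP.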

Chain of Galactokinase (Homo sapiens) (P51570 whole entry, looked up): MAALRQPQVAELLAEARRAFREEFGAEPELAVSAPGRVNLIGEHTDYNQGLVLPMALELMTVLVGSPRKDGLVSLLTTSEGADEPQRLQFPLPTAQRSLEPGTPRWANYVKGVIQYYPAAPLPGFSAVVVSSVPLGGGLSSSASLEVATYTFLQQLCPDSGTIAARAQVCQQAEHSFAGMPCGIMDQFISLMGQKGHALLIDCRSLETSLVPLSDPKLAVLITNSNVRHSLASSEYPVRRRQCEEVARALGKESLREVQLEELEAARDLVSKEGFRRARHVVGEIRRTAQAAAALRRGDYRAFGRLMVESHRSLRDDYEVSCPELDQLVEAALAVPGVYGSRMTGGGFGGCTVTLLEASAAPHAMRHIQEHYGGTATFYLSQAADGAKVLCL
Chain of Ubiquitin carboxyl-terminal hydrolase 1 (Homo sapiens) (O94782 whole entry, looked up): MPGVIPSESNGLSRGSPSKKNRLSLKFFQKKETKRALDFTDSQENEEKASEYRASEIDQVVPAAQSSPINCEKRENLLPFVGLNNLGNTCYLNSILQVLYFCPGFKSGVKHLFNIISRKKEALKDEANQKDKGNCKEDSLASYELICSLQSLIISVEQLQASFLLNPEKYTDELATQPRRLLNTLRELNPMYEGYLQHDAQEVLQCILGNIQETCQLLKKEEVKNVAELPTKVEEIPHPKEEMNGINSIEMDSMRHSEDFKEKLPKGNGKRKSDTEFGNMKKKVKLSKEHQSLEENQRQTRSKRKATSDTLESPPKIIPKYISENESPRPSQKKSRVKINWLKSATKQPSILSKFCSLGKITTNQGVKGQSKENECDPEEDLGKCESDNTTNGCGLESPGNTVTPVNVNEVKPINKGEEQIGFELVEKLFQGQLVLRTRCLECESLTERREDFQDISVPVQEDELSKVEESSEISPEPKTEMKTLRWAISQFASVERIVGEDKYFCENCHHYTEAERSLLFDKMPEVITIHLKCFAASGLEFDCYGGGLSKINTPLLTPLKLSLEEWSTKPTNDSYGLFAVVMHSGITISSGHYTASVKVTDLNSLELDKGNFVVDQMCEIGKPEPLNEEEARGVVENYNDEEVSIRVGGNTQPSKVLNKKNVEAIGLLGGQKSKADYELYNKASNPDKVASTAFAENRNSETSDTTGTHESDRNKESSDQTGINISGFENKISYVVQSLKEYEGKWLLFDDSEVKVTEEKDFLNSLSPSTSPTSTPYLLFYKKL
Chain of phosphoglycerate mutase (Leishmania major) (Q4Q090 1-553): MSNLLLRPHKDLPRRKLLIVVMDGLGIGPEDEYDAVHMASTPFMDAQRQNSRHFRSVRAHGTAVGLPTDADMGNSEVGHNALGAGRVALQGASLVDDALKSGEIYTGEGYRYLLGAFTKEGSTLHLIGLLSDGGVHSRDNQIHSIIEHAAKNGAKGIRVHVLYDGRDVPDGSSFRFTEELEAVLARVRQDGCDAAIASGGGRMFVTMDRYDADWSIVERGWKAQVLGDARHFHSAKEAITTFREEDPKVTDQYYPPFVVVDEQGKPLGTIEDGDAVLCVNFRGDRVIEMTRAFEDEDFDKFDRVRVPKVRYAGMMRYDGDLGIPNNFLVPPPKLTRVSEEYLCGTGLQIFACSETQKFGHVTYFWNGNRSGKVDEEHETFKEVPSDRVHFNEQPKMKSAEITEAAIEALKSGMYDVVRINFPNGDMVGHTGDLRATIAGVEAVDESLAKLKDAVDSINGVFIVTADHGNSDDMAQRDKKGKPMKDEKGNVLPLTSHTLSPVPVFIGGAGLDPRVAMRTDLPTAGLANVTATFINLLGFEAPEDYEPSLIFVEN
Chain of Peptidyl-prolyl cis-trans isomerase NIMA-interacting 1 (Homo sapiens) (Q13526 whole entry, looked up): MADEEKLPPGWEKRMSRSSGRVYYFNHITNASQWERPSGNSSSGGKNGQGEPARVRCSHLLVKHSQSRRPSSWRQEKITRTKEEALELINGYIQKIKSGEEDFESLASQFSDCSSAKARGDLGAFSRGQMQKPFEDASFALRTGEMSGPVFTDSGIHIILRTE
Chain of Phosphoglycerate kinase, glycosomal (Trypanosoma brucei brucei) (P07378 whole entry, looked up): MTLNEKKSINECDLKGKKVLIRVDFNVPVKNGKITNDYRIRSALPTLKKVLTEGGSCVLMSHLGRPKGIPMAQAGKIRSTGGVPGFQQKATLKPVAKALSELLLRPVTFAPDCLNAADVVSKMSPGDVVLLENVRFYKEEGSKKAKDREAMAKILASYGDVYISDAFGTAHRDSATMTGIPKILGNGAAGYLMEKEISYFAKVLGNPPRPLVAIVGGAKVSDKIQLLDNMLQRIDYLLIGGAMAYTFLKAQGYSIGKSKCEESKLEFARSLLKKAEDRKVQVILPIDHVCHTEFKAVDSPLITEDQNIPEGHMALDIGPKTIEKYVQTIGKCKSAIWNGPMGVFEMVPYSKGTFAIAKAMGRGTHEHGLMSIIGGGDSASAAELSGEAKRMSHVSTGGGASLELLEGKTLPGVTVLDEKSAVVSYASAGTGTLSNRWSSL

Row | SMILES | Potency [1] | viability change [1] | outcome [2] | Potency [3] | Potency [4] | Potency [5] | Potency [6] | Potency [7] | Potency [8] | Potency [9]
1 | Nc1nc2c(cnn2CCc2ccccc2)c2nc(-c3ccco3)nn12 | inactive | -1.96% | inactive | inactive | inactive | inactive | inactive |  |  | 
2 | Cc1nc2n(c(=O)c1CCN1CCC(c3noc4cc(F)ccc34)CC1)CCCC2O (stereo not given) | inactive | 3.12% | inactive | inactive | inactive | inactive | inactive | inactive | inactive | 
3 | Oc1ccc(/C=C/c2ccc(/C=C/c3ccc(O)cc3)c(Br)c2)cc1 | inactive | 2.12% | inactive | inactive | inactive |  |  | inactive | inactive | 
4 | C=CCn1c(=O)c2c(nc(-c3ccc(S(=O)(=O)O)cc3)n2C)n(C)c1=O | inactive | 9.3% | inactive | inactive | inactive |  | inactive |  | inactive | inactive
5 | CC1=C(C(=O)O)N2C(=O)[C@@H](NC(=O)C(N)C3=CCC=CC3)[C@H]2SC1 (stereo not given in full) | inactive | 3.51% | inactive | inactive | inactive | inactive | inactive |  | inactive | inactive
6 | Nc1ncnc2c1nc(Br)n2C1OC2COP(=O)(O)O[C@@H]2C1O (stereo not given in full) | inactive | 1.09% | inactive | inactive | inactive | inactive | inactive | inactive | inactive | 
7 | CCCn1c(=O)c(C)cn2nc(N)nc12 | inactive | -13% | inactive | inactive | inactive | inactive | inactive |  | inactive | 
8 | Nc1nc2c(nc(Br)n2C2OC3COP(=O)(O)O[C@@H]3C2O)c(=O)[nH]1 (stereo not given in full) | inactive | 2.34% | inactive | inactive | inactive | inactive | inactive | inactive | inactive | 
9 | NC[C@@H]1O[C@H](c2ccccc2)Cc2c1ccc(O)c2O | inactive | -1.5% | inactive | inactive | inactive | inactive | inactive | inactive | inactive | 
10 | CC(=O)SC1CC2=CC(=O)CC[C@]2(C)C2CC[C@@]3(C)C(CC[C@@]34CCC(=O)O4)C12 (stereo not given in full) | inactive | -9.73% | inactive | inactive | inactive | inactive |  | inactive | inactive | 
11 | CSc1nc(N)c2ncn([C@@H]3O[C@H](COP(=O)(O)OP(=O)(O)O)C(O)[C@H]3O)c2n1 (stereo not given in full) | inactive | 0.858% | inactive |  | inactive |  | inactive |  |  | 
12 | CC(C)(C)c1ccc(/C=C/C(=O)Nc2ccc3c(c2)OCCO3)cc1 | 10.3 µM (active) | -12.9% | inactive | inactive |  |  |  | inactive | inactive | 
13 | C[C@](Cc1ccc(O)c(O)c1)(NN)C(=O)O | inactive | -1.27% | inactive | inactive | inactive | inactive | inactive | inactive | inactive | 
14 | C[C@]12C=CC(=O)C=C1CC[C@@H]1C2=CC[C@]2(C)[C@@H](C(=O)CN3CCN(c4cc(N5CCCC5)nc(N5CCCC5)n4)CC3)CC[C@@H]12 | inactive | -17.1% | inactive | inactive |  | inactive | inactive | inactive |  | 
15 | CC(C)[C@@H]1CC[C@@H](C)C[C@@H]1P(=O)(c1ccccc1)c1ccccc1 | inactive | -1.08% | inactive | inactive | inactive | inactive | inactive | inactive | inactive | 
16 | Cn1c(=O)c2[nH]c(-c3ccc(S(=O)(=O)O)cc3)nc2n(C)c1=O | inactive | -2.21% | inactive | inactive |  | inactive | inactive |  | inactive | inactive
17 | CN1CC(O)C(O)C(O)C1CO (stereo not given) | inactive | 2.46% | inactive | inactive | inactive | inactive | inactive | inactive | inactive | 
18 | N[C@H](C(=O)O)[C@H](Cc1ccccc1)C(=O)O | inactive | -3.91% | inactive | inactive | inactive | inactive | inactive | inactive | inactive | 
19 | CC(N)(Cc1ccc(O)cc1)C(=O)O (stereo not given) | inactive | 11.6% | inactive | inactive | inactive | inactive | inactive |  | inactive | inactive
20 | C=C1C[C@@]23CC[C@H]4[C@@](C)(CCC[C@@]4(C)C(=O)O)[C@@H]2CC[C@]1(O)C3 | inactive | -13.4% | inactive | inactive | inactive | inactive | inactive | inactive | inactive | 
21 | C=CC[C@H](N)C(=O)O | inactive | -2.69% | inactive | inactive |  | inactive | inactive |  | inactive | inactive
22 | N#C/C(=C\c1ccc(O)c(O)c1)C(=O)NCCc1ccccc1 | inactive | -10.3% | inactive | inactive | inactive |  | inactive |  | inactive | inactive
23 | CCc1ccc2c(-c3cccc(Cl)c3)nc(=O)n(CC)c2n1 | inactive | 1.57% | inactive | inactive | inactive | inactive | inactive | inactive |  | 
24 | Cc1cc(Cn2cnc3c2C[C@@H](C(=O)O)N(C(=O)C(c2ccccc2)c2ccccc2)C3)ccc1N | inactive | 6.54% | inactive | inactive | inactive | inactive | inactive | inactive | inactive | 
25 | CCCCCCC(=O)OC1CC(C)(C)NC(C)(C)C1 | inactive | 2.37% | inactive | inactive | inactive | inactive | inactive | inactive | inactive | 
26 | CN1Cc2sccc2C(c2ccc(O)c(O)c2)C1 (stereo not given) | inactive | 12.4% | inactive | inactive | inactive |  | inactive |  | inactive | 
27 | Nc1ncnc2c1nc(Sc1ccc(Cl)cc1)n2[C@H]1OC2COP(=O)(O)O[C@@H]2C1O (stereo not given in full) | inactive | 3.2% | inactive | inactive | inactive |  | inactive |  | inactive | 
28 | c1ccc(C(NCc2cccnc2)(c2ccccc2)c2ccccc2)cc1 | inactive | 7.92% | inactive | inactive |  |  |  | inactive | inactive | 
